# Screens from PubChem.
# BoNT-A LC inh2: inhibitors of Botulinum neurotoxin A light chain protease | inhibition, % at 10 µM | 0.17% of 360,000 active | multiplex microsphere protease substrate cleavage, flow cytometry; note: plate controls were buffer without enzyme for full effect and enzyme alone for no effect
# BoNT F protease: BoNT F light chain protease inhibition; Multiplex microsphere protease cleavage assay, flow cytometry; inhibition, % at 10 µM; 0.22% of 360,000 active; in the data active = inhibition above about 35%, passing the limit was not always enough; inconclusive = no clear call, values can overlap the other calls; note: plate controls were buffer without enzyme for full effect and enzyme alone for no effect
# Autofluor counter: counter-screen for toxin protease inhibitors: compound fluorescence. compound autofluorescence counterscreen, microsphere flow cytometry; stronger effect = higher value. fluorescence intensity (test concentration not listed). 3.1% of 360,000 active; in the data active = fluorescence intensity above about 16000; inconclusive = no clear call, values can overlap the other calls
# Anthrax LF prot: inhibitors of Bacillus anthracis lethal factor protease. P15917. multiplex microsphere protease cleavage assay, LF. inhibition, % at 10 µM. 0.12% of 360,000 active; note: plate controls were buffer without enzyme for full effect and enzyme alone for no effect
# * hit, by the source's call; ? = inconclusive. In the library only some 3.5% were active in any assay of this set; here they are far more common. Cut-off read from the data, not from the text of the source, unless noted: active = inhibition above about 30%; inconclusive = no clear call, values can overlap the other calls; inactive = below that.
SMILES,BoNT-A LC inh2,BoNT F protease,Autofluor counter,Anthrax LF prot
CCCCCCCCNC(=O)c1cnccn1,-1.0,-4.8,10727,0.2
CCc1sc(C(=O)N2CCN(S(C)(=O)=O)CC2)cc1Br,-2.0,0.0,23583*,-0.2
O=C(NC1CCCC1)C1c2ccccc2OCC(=O)N1Cc1ccco1 (centres undefined),0.2,-4.0,5423,-1.4
COc1ccccc1N1CCN(C(=O)C2=CC=CN3CCS(=O)(=O)N=C23)CC1,1.6,-0.3,8496,4.6
C=CCOc1c(Br)cc(C2NC(=O)NC(C)=C2C(C)=O)cc1OCC (centres undefined),2.8,0.9,22042*,-1.7
CCCN1C(=O)CC(Sc2ncccc2C(=O)O)C1=O (centres undefined),-0.7,6.5,4775,2.4
COc1cc2c(cc1NC(=O)COc1ccccc1OC)oc1ccccc12,1.0,0.0,20273*,-1.0
COc1ccc(NC(=O)CSc2nnc(-c3ccccc3C)n2N)cc1,-1.7,-2.5,22454*,-0.7
CN(C)C(=O)COC(=O)c1cc(Cl)cc(Cl)c1N,1.8,-7.6,7240,-20.2
C[C@@H]1CN([C@@H](C)CO)C(=O)CCCn2nncc2CO[C@@H]1CN(C)C(=O)C1CCCCC1,-0.8,-8.4,2959,-2.7
O=C(OCCN=C1NS(=O)(=O)c2ccccc21)C1CC(=O)N(c2ccc3ccccc3c2)C1 (centres undefined),?,4.1,19051*,-1.0
COc1cccc(NC(=O)COC(=O)CCCc2c[nH]c3ccccc23)c1,2.6,-2.2,22839*,-2.6
COc1ccc2nc(N3CCCC3)[nH]c2c1,?,-2.2,24269*,-0.3
Oc1c(N=Nc2ccccn2)ccc2ccccc12,35.6*,-16.7,6158,12.4
Cc1ccc(Oc2ncnc(N)c2[N+](=O)[O-])cc1,0.6,-3.2,3570,-0.7
COc1cccc(C(O)c2nc(-c3ccc(N(C)C)cc3)cs2)c1 (centres undefined),0.0,6.6,2949,3.8
O=C(CSC1=NCCS1)Nc1ccc(S(=O)(=O)N2CCCCCC2)cc1,0.9,1.4,23340*,-1.4
CN1CCN(c2nc3c(c(=O)[nH]c(=O)n3C)n2CCSc2nc3ccccc3s2)CC1,-0.1,-4.6,5133,-4.7
CC(=O)Nc1ccc(OCC(O)CNC2CCCC2)cc1 (centres undefined),?,-9.6,23804*,-0.3
c1cc(-c2ccc(N3CCOCC3)cc2)n2ccnc2c1,-0.2,-0.2,2827,-2.8
COc1ccc(C(CNC(=O)c2ccc(-c3nc4ccccc4s3)o2)N2CCCC2)cc1 (centres undefined),-11.3,-4.5,20254*,5.8
O=C1c2ccccc2C(=O)N1CCCc1nc2ccccc2c(=O)n1CCCn1ccnc1,-8.6,-12.2,19567*,1.0
O=C(CSc1nnc(-c2ccncc2)n1CC1CCCO1)Nc1cccc(O)c1 (centres undefined),1.4,2.6,22751*,-3.7
Cc1ccc(-c2cnc(N)n2C)cc1C,-2.0,-6.0,23519*,-5.0
Cn1c(CCN2CCN(c3ccc(F)cc3)CC2)nc2cc(NC(=O)c3ccco3)ccc21,0.0,-4.1,24006*,-1.7
SMILES,BoNT-A LC inh2,BoNT F protease,Autofluor counter,Anthrax LF prot
CCOc1ccc(CCn2c(-c3ccco3)nc3ccccc3c2=O)cc1OCC,-0.7,-5.6,16599*,-1.9
Cc1ccc(CSc2nnc(-c3cccnc3)n2N)cc1,-1.3,-3.8,23095*,0.1
CC(C)(C)OC(=O)NC(CCCCNC=O)C(=O)O (centres undefined),0.2,1.7,23419*,-2.2
CCC(CC)C(=O)N(C)c1c(C)nc2c(OCc3cccc(OC)c3)cccn12,-0.2,4.0,4011,-8.2
COC(=O)c1ccc(C(=O)OC)c(NS(C)(=O)=O)c1,0.6,-0.5,23033*,-1.6
O=C1c2ccccc2C(=O)C1Cc1cccc2ccccc12,1.3,0.1,21890*,-0.5
CC(C)c1cc(Cn2c3ccccc3c(=O)n2C(C)C)on1,-0.4,1.7,5407,-7.3
CC1CCCN(S(=O)(=O)c2ccc(NC(=O)CN3CCN(C)CC3)cc2)C1 (centres undefined),0.1,-2.0,16136*,0.6
COCCn1c(N2CCN(c3ccc(OC)cc3)CC2)nc2c1c(=O)n(C)c(=O)n2C,6.0,6.4,17764*,-14.2
CSCCC(NC(=O)c1cncc(Br)c1)C(=O)O (centres undefined),7.8,7.1,20225*,-6.4
O=C(CN1C(=O)COc2ccccc21)N1CCCc2ccccc21,-7.3,-7.2,22767*,-0.4
Cc1cc(C)c(C(=O)COC(=O)[C@H](C)Nc2ccc(C(F)(F)F)cc2[N+](=O)[O-])c(C)c1,0.9,1.5,21371*,-1.3
CCC(=O)N1CCCC(C)(C(=O)NS(=O)(=O)c2ccccc2Cl)C1 (centres undefined),0.2,-2.5,3759,-1.5
Cc1ccc(F)c(S(=O)(=O)NC(=O)C2(C)CCN2C(=O)Cc2cccc3ccccc23)c1 (centres undefined),-0.1,-2.8,3902,3.0
C=CCn1c(O)c(C(C)=NCc2cc(OC)cc(OC)c2)c(=O)[nH]c1=O,1.2,?,4258,7.0
O=C(c1ccc2c(=O)n(Cc3ccccc3)c(=S)[nH]c2c1)N1CCOCC1,-1.7,-2.1,6499,0.9
CCCn1c(SCC(=O)Nc2nnc(CC)s2)nnc1-c1ccco1,0.7,?,4191,6.7
CCN1CCN(C(=O)c2ccc3nc(-c4ccccc4)c(-c4ccccc4)nc3c2)CC1,3.4,10.8,5647,-0.7
COc1ccc(C)cc1NC(=O)NC1CC(=O)N(c2ccc3c(c2)OCCO3)C1 (centres undefined),-0.2,-0.4,3129,-2.9
COc1ccc(S(=O)(=O)N(C)C[C@@H]2OCc3cn(nn3)CCCC(=O)N([C@H](C)CO)C[C@H]2C)cc1,-0.5,6.5,6012,-4.1
CC(C)(C)c1csc(NC(=O)CSc2nc3ccccc3c(=O)[nH]2)n1,?,4.1,19081*,-1.2
COc1ccc(CN2CCCC(C(=O)N3CCCCC3)C2)c(OC)c1 (centres undefined),-0.5,2.0,3846,-16.8
Fc1ccccc1COc1cccc(/C=N/n2cnnc2)c1,-2.0,-6.6,24150*,0.3
COc1cc(C(=O)Nc2ccc(S(=O)(=O)NC(C)C)cc2)cc(OC)c1OC,0.3,0.0,16279*,-3.0
Cc1ccc(S(=O)(=O)CNC(=S)c2cccc(Cl)c2)cc1,-0.4,-3.1,2536,-2.3
SMILES,BoNT-A LC inh2,BoNT F protease,Autofluor counter,Anthrax LF prot
O=C1N(CCCCN2C(=O)C3(OCCO3)c3ccccc32)c2ccccc2C12OCCO2,0.1,-1.5,3442,0.1
CCn1c(SCC(=O)OC)nnc1-c1ccncc1,-0.7,-12.8,4772,-2.1
CC1=C(C(=O)N2CCCCCC2)CC(CC(=O)NC(c2ccccc2)c2ccccc2)C(=O)N1CCC1=CCCCC1 (centres undefined),-0.1,-2.6,5572,-1.9
O=S(=O)(Nc1ccc2c(c1)nc1n2CCN(Cc2ccccc2)C1)c1ccc(F)cc1,2.3,-11.5,24166*,2.7
CCCCN(CC)Cc1ccc(CNC(=O)Nc2ccc(OCC)cc2)o1,0.6,1.0,20423*,-1.1
CCOc1cc(C#N)c(NC(=O)CSc2nnnn2-c2ccc(OC)cc2)cc1OCC,-9.1,-10.9,22206*,-3.2
CC(=O)NC(c1ccc(F)c(F)c1)c1nc(-c2cccs2)cs1 (centres undefined),1.2,-7.2,2871,-5.7
CC(C(=O)NC1=NCCS1)N1C(=O)C2CC=CCC2C1=O (centres undefined),0.4,-11.8,4583,-1.8
CCOC(=O)Cc1csc(NC(=O)c2ccco2)n1,1.1,-0.2,20219*,-6.3
